Hits are enriched below; roughly 4.2% of the tested compounds scored in any of these assays.
RecA splice inh = blocks M. tuberculosis RecA intein splicing | actives 0.75% (n = 290,000) | cell-free RecA intein splicing, fluorescence | AID 2221 | inhibition, % (concentration not given with the values) | P9WHJ3; in the data active means inhibition above about 30%; inconclusive means no clear call, values can overlap the other calls
Target sequence (P9WHJ3 whole entry, looked up, canonical isoform): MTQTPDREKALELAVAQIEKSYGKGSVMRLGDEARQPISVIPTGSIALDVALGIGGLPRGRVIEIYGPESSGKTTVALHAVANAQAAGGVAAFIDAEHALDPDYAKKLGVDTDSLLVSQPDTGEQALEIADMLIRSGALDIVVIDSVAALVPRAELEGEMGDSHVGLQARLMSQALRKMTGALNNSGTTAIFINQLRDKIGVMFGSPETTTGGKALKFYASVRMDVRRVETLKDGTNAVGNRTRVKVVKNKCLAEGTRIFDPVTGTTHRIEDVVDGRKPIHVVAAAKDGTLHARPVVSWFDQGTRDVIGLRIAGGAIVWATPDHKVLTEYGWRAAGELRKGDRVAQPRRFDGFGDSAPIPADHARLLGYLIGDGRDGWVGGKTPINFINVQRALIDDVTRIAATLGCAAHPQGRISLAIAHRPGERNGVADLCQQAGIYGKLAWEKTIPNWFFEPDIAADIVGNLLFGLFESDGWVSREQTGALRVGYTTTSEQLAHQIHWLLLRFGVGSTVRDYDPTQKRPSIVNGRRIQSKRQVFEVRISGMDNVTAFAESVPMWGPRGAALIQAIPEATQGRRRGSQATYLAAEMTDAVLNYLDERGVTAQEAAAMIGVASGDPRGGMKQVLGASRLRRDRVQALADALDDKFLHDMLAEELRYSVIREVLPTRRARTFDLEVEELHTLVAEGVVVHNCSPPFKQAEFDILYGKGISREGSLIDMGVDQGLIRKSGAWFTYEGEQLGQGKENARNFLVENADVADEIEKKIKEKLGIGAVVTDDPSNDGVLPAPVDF
Mtb betalactam = beta-lactam sensitization of Mtb H37Rv; inhibition, % at 25 µM; M. tuberculosis H37Rv growth with meropenem, percent inhibition; AID 434955; actives 0.27% (n = 330,000); call rule not given here;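 further: growth measured after seven days incubation then overnight dye step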
CCHFV vOTU inh = blocks the CCHF virus ovarian tumor domain protease | actives 0.55% (n = 370,000) | CCHFV vOTU protease, Pep-AMC fluorescence | AID 651958 | inhibition, % at 11.5 µM
GDH-TPI inh = counter-screen for M. tuberculosis FBA inhibitors: GDH-TPI coupled enzymes; actives 1.2% (n = 360,000); inhibition, % at 4.8 µM; GDH-TPI coupled enzyme counterscreen, NADH absorbance
Mtb FBA inh = inhibits M. tuberculosis FBA enzyme. P9WQA3. purified M. tuberculosis FBA, fluorescence read-out. inhibition, % at 1 µM. actives 2.3% (n = 360,000). AID 588726; in the data active means inhibition above about 27%
Numbers stand for hits; – = inactive; ? = inconclusive; · = no result given; + = active, no number. Unless noted, no stated cut-off is given here; in the data, active means inhibition above about 30%; inactive means the rest.

SMILES	RecA splice inh	Mtb betalactam	CCHFV vOTU inh	GDH-TPI inh	Mtb FBA inh
CC(=O)c1c(C)oc2ccc(O)c(CN3CCOCC3)c12	–	–	–	–	–
Cc1ccc(N=Cc2ccc(N(C)C)cc2)cc1	–	–	–	39	–
O=C(CCC1CCCC1)N1CCN(C(=O)c2ccco2)CC1	–	–	–	–	134.7
CN1CCCC1CCSc1ncccc1-c1nc2ccccc2[nH]1 (stereo not given)	·	·	–	·	·
CN(C)CCCNc1oc(-c2ccccc2)nc1C#N	–	–	–	–	131
O=C(COC(=O)c1ccccc1)Nc1cc(S(=O)(=O)N2CCCCCC2)ccc1Cl	·	–	–	–	–
Cc1cc(=O)oc2cc(OC(=O)CCN3C(=O)c4ccccc4C3=O)ccc12	–	–	–	–	+
COc1cc(/C=N/NC(=O)c2cnccn2)cc(OC)c1OC	–	–	–	32	–
COCCn1c(=NC(=O)/C=C/c2cccs2)sc2cc(NC(C)=O)ccc21	–	–	–	31	–
CCN(CC)S(=O)(=O)c1ccc(N=Nc2c(C)[nH]n(C(N)=S)c2=O)cc1	–	–	31.4	–	–
Cc1ccc(C(=O)N/C(=C\c2ccco2)C(=O)NCCCN2CCOCC2)cc1C	–	–	–	–	–
COC(=O)Cc1c(C)c2ccc(OCC(=O)N3CCCC3)c(C)c2oc1=O	–	–	–	–	151.0
Cc1cc2nc(-c3ccc(SCC(=O)Nc4ccc(S(=O)(=O)N5CCCC5)cc4)nc3)[nH]c2cc1C	–	–	–	38.3	–
Cc1cc(NC(=O)c2ccccc2NS(=O)(=O)c2c(C)c(C)cc(C)c2C)no1	–	–	–	–	–
COc1ccc(-c2nc(C#N)c(NCCCN(C)C)o2)cc1OC	–	–	–	–	+
NC1=NC(=O)/C(=C\c2cccs2)S1	–	–	–	48.3	–
CCN(CC)c1ccc(/C=N/NC(=O)c2cccc(N3CCCC3=O)c2)cc1	–	–	–	31	–
O=C(c1coc(=O)c(Br)c1)N1CCCc2ccccc21	–	–	–	–	141
COc1ccc(-c2nnn3c2C2c4cc(-c5cccc(F)c5)ccc4CCN2C(=O)C3)cc1 (stereo not given)	·	·	–	·	·
O=C(O)c1ccc(N/N=C/c2ccncc2)cc1	–	–	–	32	–
Cc1cc(=O)oc2ccc(OC(=O)CC(C)C)cc12	–	–	–	–	–
CN(C)CCCNc1nc(-c2ccccc2)nc2ccccc12	–	–	–	–	–
Cc1nc([N+](=O)[O-])c(Sc2nc3ccccc3[nH]2)n1Cc1ccccc1	38	–	–	–	–
Cc1ccc(CSCC(=O)Nc2ccccc2)cc1	–	–	–	–	–
C/C=C(/C)C(=O)OC1c2c(ccc3ccc(=O)oc23)OC(C)(C)C1OC(=O)/C(C)=C\C (stereo not given)	–	–	–	–	–
SMILES	RecA splice inh	Mtb betalactam	CCHFV vOTU inh	GDH-TPI inh	Mtb FBA inh
CCCCS(=O)(=O)N1C2=NC3=C(C(=O)N(CCOC)C3=O)C3N(C)c4ccccc4[C@]23C[C@H]1CO (stereo not given in full)	·	·	–	·	·
C=CCS(=O)(=O)N1CCCC(N2CCN(c3ccccc3OC)CC2)C1 (stereo not given)	–	–	–	–	–
Fc1ccc2[nH]c3c(N4CCN(c5ccccc5)CC4)ncnc3c2c1	–	–	–	–	–
CCC1(c2ccccc2)NC(=O)N(CC(=O)Nc2ccc3c(C)cc(=O)oc3c2)C1=O (stereo not given)	–	–	–	–	198
N/C(=N\C(=O)OCc1ccccc1)N(Cc1ccccc1)C(C#CC1=CCCCC1)Cc1ccccc1 (stereo not given)	·	·	–	·	·
CCOC(=O)c1sc(=S)n(-c2ccccc2)c1C	–	–	–	34	–
O=C(Nc1cccc(-c2cn3cccnc3n2)c1)c1ccc2c(c1)OCO2	–	–	–	–	134
Nc1cc(=O)[nH]c(SCC(=O)c2ccc(O)cc2O)n1	–	–	–	34.0	–
Cc1cccc(N2CCN(S(=O)(=O)c3cccs3)CC2)c1C	–	–	–	–	–
COc1cc(/C=N/Nc2nc(N3CCCC3)nc(N3CCCC3)n2)ccc1O	–	·	–	35	–
COC(=O)Cc1[nH]n(-c2ccccc2)c(=O)c1C=Nc1ccc(C)cc1	–	–	–	40.0	–
O=C(N/N=C/c1cccs1)/C(=C/c1ccccc1)NC(=O)c1ccccc1	–	–	–	42.2	–
COc1ccc(CCNc2oc(COc3ccccc3)nc2C#N)cc1	–	–	–	–	–

From PubChem
